In the supplement of paper PMC9262897, “Low-cost anti-mycobacterial drug discovery using engineered E. coli” (Nature Communications, 2022) one finds growth data, which are given here for six compounds.

Counter-ions that a name gives are not always drawn. ± gives the standard deviation of the averaged measurements.

Experiment in all cases: growth (OD600 after 10 h); higher = more growth (less inhibition)
Assay [1] concerns E. coli TESEC Alr+ wild-type control. The settings on record: compound 0.1 mM; raw OD600 reference: median of DMSO wells 0.241, cell-free background 0.041. As to the method: (§1)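 TESEC Mtb Alr E. coli, or the Alr+ wild-type control, in 384-well plates with Prestwick library compounds at 0.1 mM and 1% DMSO, across arabinose induction levels of 1E3 to 1E7 nM. Growth is read as OD600 after 10 h at 37 °C in triplicate biological replicates.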

Assay [2] concerns E. coli TESEC Mtb Alr. The settings on record: compound 0.1 mM. The protocol: as §1
The subject of assay [3] is E. coli TESEC Mtb Asd. The settings on record: compound 0.1 mM. The protocol:
(§2)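 TESEC E. coli strains in which the native enzyme is deleted and replaced by arabinose-inducible Mtb Asd, DapB, CysH or TrpD, each grown in its selective medium. Strains were screened against the Prestwick library at 0.1 mM and 1% DMSO in 384-well format at low and high arabinose induction. Growth is read as OD600 after 10 h in triplicate.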

In assay [4] the test system is E. coli TESEC Mtb DapB. Particulars: compound 0.1 mM. The protocol:
as §2

Assay [5] has as its system E. coli TESEC Mtb Alr. The settings on record: compound 0.1 mM. As to the method:
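TESEC Mtb Alr E. coli (ΔaraC ΔtolC ΔentC Δalr ΔdadX, arabinose-inducible Mtb Alr) or the Alr+ wild-type control strain, grown in defined M9-fructose medium without D-alanine in 96-well plates with Prestwick library compounds at 0.1 mM and 1% DMSO. Low Alr induction is 0.1 µM arabinose and high induction is 10 mM arabinose.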
The source holds these as a separate data set.

[6] abbreviates: arabinose 1000 nM, raw OD600 reference: median of DMSO wells 0.294, cell-free background 0.041.
The mark [7] stands for this setting: arabinose 10000 nM, raw OD600 reference: median of DMSO wells 0.264, cell-free background 0.041.
[8] abbreviates: arabinose 100000 nM, raw OD600 reference: median of DMSO wells 0.201, cell-free background 0.041.
The mark [9] stands for this setting: arabinose 1000000 nM, raw OD600 reference: median of DMSO wells 0.193, cell-free background 0.041.
Where [10] appears, read: arabinose 10000000 nM, raw OD600 reference: median of DMSO wells 0.146, cell-free background 0.041.
The mark [11] stands for this setting: arabinose induction (level): High, raw OD600 reference: median of DMSO wells 0.331, cell-free background 0.041.
[12] abbreviates: arabinose induction (level): Low, raw OD600 reference: median of DMSO wells 0.417, cell-free background 0.041.
The mark [13] stands for this setting: arabinose induction (level): High, raw OD600 reference: median of DMSO wells […], cell-free background 0.041.
Setting [14] is: arabinose induction (level): Low, raw OD600 reference: median of DMSO wells 0.227, cell-free background 0.041.
Setting [15] is: arabinose 100 nM, raw OD600 reference: median of DMSO wells 0.413, cell-free background 0.052.
The mark [16] stands for this setting: arabinose 10000000 nM, raw OD600 reference: median of DMSO wells […], cell-free background 0.052.

On to `CC1(C)O[C@@H]2C[C@H]3[C@@H]4C[C@H](F)C5=CC(=O)C=C[C@]5(C)[C@@]4(F)[C@@H](O)C[C@]3(C)[C@]2(C(=O)CO)O1` [Fluocinolone acetonide], for which the growth was determined as 0.174 ± 0.0075 in assay [1]; 0.262 ± 0.01 in assay [2] (setting [6]); 0.263 ± 0.0058 in assay [2] (setting [7]); 0.153 ± 0.0083 in assay [2] (setting [8]); 0.146 ± 0.0019 in assay [2] (setting [9]); 0.144 ± 0.0033 in assay [2] (setting [10]). In addition, the growth in assay [3] (setting [11]) came to 0.198 ± 0.02; in assay [3] (setting [12]), 0.401 ± 0.017; in assay [4] (setting [13]), 0.188 ± 0.019; in assay [4] (setting [14]), 0.239 ± 0.039; in assay [5] (setting [15]), 0.409 ± 0.0053; in assay [5] (setting [16]), 0.274 ± 0.0057.
`CNCC[C@@H](Oc1ccccc1C)c1ccccc1` [Tomoxetine hydrochloride]: the growth in assay [1] turned out to be 0.216 ± 0.0098; in assay [2] (setting [6]) it was 0.254 ± 0.0027; in assay [2] (setting [7]), 0.272 ± 0.0044; in assay [2] (setting [8]) it was 0.211 ± 0.019; in assay [2] (setting [9]), 0.139 ± 0.0019; in assay [2] (setting [10]), 0.173 ± 0.0034. For the same compound, the growth in assay [3] (setting [11]) was 0.205 ± 0.024; in assay [3] (setting [12]), 0.294 ± 0.021; in assay [4] (setting [13]), 0.18 ± 0.0036; in assay [4] (setting [14]), 0.263 ± 0.047; in assay [5] (setting [15]) it was 0.407 ± 0.0067; in assay [5] (setting [16]), 0.326 ± 0.018.
For `CCC1=C(C)CN(C(=O)NCCc2ccc(S(=O)(=O)NC(=O)N[C@H]3CC[C@H](C)CC3)cc2)C1=O` [Glimepiride], the growth was 0.247 ± 0.0069 in assay [1]; 0.299 ± 0.011 in assay [2] (setting [6]); 0.239 ± 0.0027 in assay [2] (setting [7]); 0.161 ± 0.0087 in assay [2] (setting [8]); 0.182 ± 0.004 in assay [2] (setting [9]); 0.155 ± 0.0053 in assay [2] (setting [10]). The growth in assay [3] (setting [11]) came to 0.338 ± 0.064; in assay [3] (setting [12]), 0.439 ± 0.052; in assay [4] (setting [13]) it was 0.21 ± 0.012; in assay [4] (setting [14]) it was 0.221 ± 0.018; in assay [5] (setting [15]) it was 0.411 ± 0.0056; in assay [5] (setting [16]) it was 0.193 ± 0.014.
For `COc1cc(-c2ccc(=O)[nH]n2)ccc1OC(F)F` [Zardaverine], the growth in assay [1] was 0.14 ± 0.0036; in assay [2] (setting [6]) it was 0.173 ± 0.0042; in assay [2] (setting [7]) it was 0.188 ± 0.013; in assay [2] (setting [8]), 0.17 ± 0.021; in assay [2] (setting [9]) it was 0.171 ± 0.0067; in assay [2] (setting [10]), 0.147 ± 0.0091. In addition, the growth worked out at 0.211 ± 0.014 in assay [3] (setting [11]); 0.162 ± 0.014 in assay [3] (setting [12]); 0.16 ± 0.012 in assay [4] (setting [13]); 0.176 ± 0.018 in assay [4] (setting [14]); 0.401 ± 0.0082 in assay [5] (setting [15]); 0.35 ± 0.011 in assay [5] (setting [16]).
In the case of `Clc1ccc(C(Cn2ccnc2)OCc2ccsc2Cl)c(Cl)c1` (configuration not stated) [Tioconazole], the growth turned out to be 0.04147 ± 0.00032 in assay [1]; 0.0412 ± 0.0011 in assay [2] (setting [6]); 0.0461 ± 0.00071 in assay [2] (setting [7]); 0.04173 ± 0.00029 in assay [2] (setting [8]); 0.0443 ± 0.00052 in assay [2] (setting [9]); 0.04223 ± 0.00035 in assay [2] (setting [10]). Besides, the growth worked out at 0.0476 ± 0.0011 in assay [3] (setting [11]); 0.0482 ± 0.0016 in assay [3] (setting [12]); 0.0486 ± 0.00086 in assay [4] (setting [13]); 0.0575 ± 0.017 in assay [4] (setting [14]); 0.0561 ± 0.0097 in assay [5] (setting [15]); 0.051 ± 0.00017 in assay [5] (setting [16]).
In the case of `CS(=O)(=O)c1ccc(C2=C(c3ccccc3)C(=O)OC2)cc1` [Rofecoxib], the growth in assay [1] is 0.182 ± 0.012; in assay [2] (setting [6]), 0.2483 ± 0.0006; in assay [2] (setting [7]), 0.242 ± 0.019; in assay [2] (setting [8]), 0.184 ± 0.037; in assay [2] (setting [9]), 0.151 ± 0.008; in assay [2] (setting [10]) it was 0.144 ± 0.011. The growth in assay [3] (setting [11]) came out at 0.336 ± 0.1; in assay [3] (setting [12]), 0.362 ± 0.097; in assay [4] (setting [13]), 0.205 ± 0.0062; in assay [4] (setting [14]), 0.213 ± 0.009; in assay [5] (setting [15]), 0.409 ± 0.015; in assay [5] (setting [16]), 0.302 ± 0.041.
